Results reported in the supplement of paper PMC12636033.
± gives the standard deviation of the averaged measurements. Over roughly 33,000 sequences, “E-score (rank enrichment, -0.5 to 0.5)” has its median near -0.0075; the highest 2% begin near 0.23. The sample as a whole holds a higher share of the highest values than the screen did.

Tested on: WT Max(13-93) synthetic (M65Nle)
Assay: PBM 8-mer E-score (E-score (rank enrichment, -0.5 to 0.5)); higher = stronger preferential binding
Description: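 Protein binding microarray (universal PBM chip covering all 10-mers in fixed probe flanks) with chemically synthesized human Max(13-93) bHLH-LZ analogs (not full-length Max) bearing noncanonical residues (hArg, Tha, Aib, Nle at 65) and aromatic Cys staples. Read-out per 8-mer (and its reverse complement): E-score (rank-based enrichment, -0.5 to 0.5) and Z-score of median probe intensity.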

Point of comparison: ATCATTGC, “PBM 8-mer E-score” value 0.0872 ± 0.064. Against it:
- CTATTAAA — higher, 0.173 ± 0.011
- TTATTAAA — within error, 0.131 ± 0.26
- ATATTAAA — higher, 0.24 ± 0.03
- ATATTAAT — higher, 0.274 ± 0.059
- AAGTTGGC — lower, -0.119 ± 0.0037
- TCGCTGCA — lower, -0.149 ± 0.09
- GGCGCCAC — within error, -0.0393 ± 0.073
- GCAGAAAC — within error, 0.0456 ± 0.087
- AGACCTCA — lower, -0.0265 ± 0.028
- TCGGCACA — within error, -0.0668 ± 0.093
- AACGTGTG — higher, 0.178 ± 0.016
- ATCGTGTA — within error, 0.0318 ± 0.041
- AACGTGTC — higher, 0.189 ± 0.014
- CCCGTGTA — within error, 0.183 ± 0.1
- CGCGTGTC — higher, 0.232 ± 0.011
- AACGTGTA — higher, 0.26 ± 0.0055
- AGCGTGTA — within error, 0.11 ± 0.018
- CCCGTGTC — within error, 0.0152 ± 0.049
- CACGTGTC — higher, 0.4823 ± 0.0015
- CGCGTGTA — higher, 0.29 ± 0.052
- GACGTGTA — within error, -0.0197 ± 0.094
- CACGTGTA — higher, 0.4825 ± 0.0012
- GGCAGACC — lower, -0.189 ± 0.022
- AAGAGATC — lower, -0.149 ± 0.086
- AAGGTGCT — within error, 0.0391 ± 0.026
- ACAGCAGT — lower, -0.155 ± 0.016
- ACATGTTG — higher, 0.239 ± 0.012
- GAATGTTA — within error, 0.158 ± 0.079
- CCATGTTA — within error, 0.103 ± 0.095
- GGATGTTA — within error, 0.0759 ± 0.064
- ACATGTTA — higher, 0.267 ± 0.008
- AAATGTTA — within error, 0.127 ± 0.032
- AGATGTTG — lower, -0.133 ± 0.11
- ACATGTTC — higher, 0.246 ± 0.016
- CCATGTTC — within error, -0.00628 ± 0.14
- AGATGTTC — lower, -0.10933 ± 4.9e-05
- AAATGTTG — within error, -0.0126 ± 0.086
- GCATGTTA — higher, 0.266 ± 0.075
- ATAGTCTC — within error, 0.0149 ± 0.021
- ACGGCCAT — within error, -0.0405 ± 0.11
- ATTAGGCG — lower, -0.0541 ± 0.021
- CTTGCAGC — lower, -0.155 ± 0.06
- AAGGCCCA — lower, -0.0696 ± 0.03
- AACCTCGG — lower, -0.285 ± 0.089
- ACAGCAGA — lower, -0.0839 ± 0.019
- CCTGGCCC — lower, -0.288 ± 0.052
- GATTCATA — lower, -0.0144 ± 0.0027
- CATTCATA — higher, 0.243 ± 0.071
- CATTCATC — within error, 0.048 ± 0.036
- CTACGGGA — within error, 0.0112 ± 0.028
- CATACACA — within error, 0.228 ± 0.099
- CATACATG — higher, 0.245 ± 0.026
- CATACATC — within error, 0.135 ± 0.022
- CATACATA — within error, 0.17 ± 0.086
- CATACACG — higher, 0.238 ± 0.086
- AATACATG — higher, 0.243 ± 0.072
- AATACATT — within error, 0.132 ± 0.098
- TATACACA — within error, 0.0996 ± 0.085
- AATACATA — within error, 0.211 ± 0.11
- AAAAGCAA — within error, 0.066 ± 0.13
- GCCAGATA — within error, -0.00267 ± 0.056
- CCAACTTC — lower, 0.0001 ± 0.0037
- TGGAAAAA — within error, 0.0641 ± 0.057
- ACTGTCCT — lower, -0.0581 ± 0.038
- GACGAGTA — within error, 0.0201 ± 0.095
- CACGAGGA — higher, 0.217 ± 0.02
- CACGAGTA — higher, 0.237 ± 0.0057
- CACGAGAA — within error, 0.12 ± 0.075
- CACGAGGC — higher, 0.252 ± 0.079
- AACGAGAT — lower, -0.133 ± 0.092
- TACGAGTA — within error, 0.173 ± 0.023
- CACGAGGG — higher, 0.1535 ± 0.0012
- AACGAGAA — higher, 0.242 ± 0.073
- CCTACAGA — within error, -0.0418 ± 0.11
- ATTTGTGC — within error, 0.0791 ± 0.13
- CCGGCCAC — lower, -0.164 ± 0.0042
- ACAAGCCA — within error, -0.0302 ± 0.081
- CAATAATG — within error, 0.0933 ± 0.042
- CAATAATA — higher, 0.275 ± 0.019
- CAATAATC — within error, 0.00647 ± 0.1
- CAATAAAC — within error, 0.139 ± 0.04
- CAATAAAA — higher, 0.29 ± 0.011
- GAATAAAA — within error, 0.184 ± 0.097
- CCGACTCA — lower, -0.185 ± 0.0089
- CCTCAAAA — higher, 0.192 ± 0.0034
- CCGCGTAG — within error, -0.0165 ± 0.042
- CGCTTCCC — lower, -0.0261 ± 0.049
- CTTTGTTA — higher, 0.195 ± 0.042
- AAGGAGGA — lower, -0.0623 ± 0.0073
- TGTATACA — higher, 0.307 ± 0.074
- GGTATACA — within error, 0.0958 ± 0.069
- AGTATACA — within error, 0.155 ± 0.15
- CGTATACC — lower, -0.109 ± 0.063
- CGTATACG — higher, 0.241 ± 0.024
- CGTATACA — within error, 0.105 ± 0.07
- CCGATCCC — lower, -0.173 ± 0.033
- ATCACCCC — within error, 0.117 ± 0.11
- CCAGGACC — lower, -0.162 ± 0.086
- ATAATCAC — within error, 0.04 ± 0.043
- CTAATCAG — within error, 0.027 ± 0.0044
- AAAATCAG — within error, 0.104 ± 0.15
- ATAATCAT — higher, 0.285 ± 0.0003
- ATAATCAA — within error, 0.15 ± 0.011
- ATAATCAG — within error, 0.256 ± 0.14
- AGCTTCTC — within error, 0.118 ± 0.0033
- AGACGTCG — lower, -0.117 ± 0.066
- CACCCTCC — within error, 0.202 ± 0.054
- CGGGGTCC — lower, -0.276 ± 0.066
- CCATGGTC — within error, 0.0328 ± 0.1
- ACATGGGA — within error, 0.135 ± 0.03
- CCATGGTA — within error, 0.0299 ± 0.078
- ACATGGTA — higher, 0.277 ± 0.008
- ACATGGTC — higher, 0.319 ± 0.016
- ACATGGGG — higher, 0.273 ± 0.033
- ACATGGCG — higher, 0.183 ± 0.026
- ACATGGCC — within error, 0.232 ± 0.14
- CCATGGGG — lower, -0.138 ± 0.011
- GCATGGTA — higher, 0.185 ± 0.032
- GCATGGCC — within error, 0.0853 ± 0.066
- CTATGGTC — lower, -0.0873 ± 0.11
- AAATCGCT — lower, -0.0979 ± 0.047
- ACTGTGTG — within error, 0.0422 ± 0.088
- AAGAACTA — higher, 0.204 ± 0.045
- CGCTGCAA — lower, -0.0409 ± 0.02
- ACATGGTG — higher, 0.233 ± 0.045
- ACATGGAG — higher, 0.198 ± 0.015
- AGATGGTG — within error, 0.00749 ± 0.089
- GTGGGGAA — within error, 0.205 ± 0.11
- GACTGACA — lower, -0.0306 ± 0.026
- AGGCCCTC — within error, 0.00332 ± 0.043
- CAGGAATC — lower, -0.216 ± 0.02
- ATACAAAG — within error, 0.0198 ± 0.057
- TTACAAAA — higher, 0.225 ± 0.024
- CTACAAAA — within error, 0.0614 ± 0.0036
- ATACAAAC — higher, 0.212 ± 0.016
- ATACAAAT — higher, 0.249 ± 0.035
- ATACAAAA — higher, 0.265 ± 0.02
- GAGAAAAC — lower, -0.0792 ± 0.0078
- GCAAAGGA — lower, 0.00898 ± 0.011
- AATTCATG — within error, 0.132 ± 0.0098
- CTATTCAC — lower, -0.0152 ± 0.017
- GTATTCAC — within error, 0.0929 ± 0.016
- ATATTCAC — higher, 0.234 ± 0.022
- CGCTGTCA — lower, -0.225 ± 0.066
- ACGTTCGA — lower, -0.101 ± 0.043
- CGTATGGA — within error, -0.00324 ± 0.07
- ATGTAACA — higher, 0.239 ± 0.027
- CTGTAATA — within error, 0.0153 ± 0.064
- ATGTAATG — within error, 0.16 ± 0.079
- CTGTAAAA — within error, 0.0812 ± 0.032
- ATGTAAAT — higher, 0.224 ± 0.021
- CTGTAACA — within error, 0.044 ± 0.048
- ATGTAACG — within error, 0.0739 ± 0.012
- ATGTAATA — higher, 0.25 ± 0.011
- ATGTAAAA — higher, 0.268 ± 0.011
- GCTTAGGA — lower, -0.105 ± 0.036
- TGACCCAA — within error, 0.106 ± 0.036
- CGTTACTA — within error, 0.108 ± 0.1
- CCCTCCTC — lower, -0.0364 ± 0.059
- GCATAGTA — within error, 0.0884 ± 0.0015
- GTCCCGCA — lower, -0.141 ± 0.005
- ACGTGTGA — within error, 0.192 ± 0.054
- ACGTGTGG — higher, 0.3 ± 0.048
- CCGTGTGC — lower, -0.0611 ± 0.063
- AAGTGTGG — within error, 0.0251 ± 0.043
- ACGTGTGC — higher, 0.348 ± 0.0039
- AGGTGTGG — within error, 0.0754 ± 0.09
- ACAAAACG — within error, 0.152 ± 0.068
- ACCAGACA — lower, -0.0218 ± 0.036
- AAGAACAG — within error, 0.137 ± 0.033
- AAGAACAC — within error, 0.156 ± 0.11
- AAGAACAT — higher, 0.2472 ± 0.0023
